Outcome and AC50 data for 3 molecules are collected here from PubChem BioAssay (EPA / NIEHS).

Each structure is given as a SMILES string. Activity calls are given as the source filed them. Rule for the calls: active = hit-call score of the fitted dose curve at least 0.9, where 1 is the maximum; inactive = score below 0.9.

Read-out in experiment [1]: CFLAR gene, CFLAR (gene 8837)
The experiment in a line: LTEA_HepaRG_CFLAR: Life Technologies and Expression Analysis (LTEA) Assay for CFLAR gene using HepaRG (AID 2283455). Particulars: mRNA level, 48 h; actives raise or lower the signal. A digest of the protocol: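 HepaRG cells were plated for 48 h, switched to serum-free induction medium, then exposed in duplicate for 48 h to 8 concentrations (top 100 uM, half-log steps, 0.5% DMSO). CFLAR mRNA was measured by qRT-PCR, normalized to ACTB, GAPDH and POLR2A.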

Read-out in experiment [2]: Forkhead box O1 (FOXO1), FOXO1 (gene 2308)
The experiment can be described thus: LTEA_HepaRG_FOXO1: Life Technologies and Expression Analysis (LTEA) Assay for Forkhead box O1 (FOXO1) using HepaRG (AID 2283456). Particulars: mRNA level, 48 h; actives raise or lower the signal. A digest of the protocol: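 Differentiated human HepaRG cells in serum-free induction medium were exposed in duplicate for 48 h to eight half-log concentrations (top 100 uM, 0.5% DMSO). FOXO1 mRNA was measured by TaqMan qRT-PCR, normalised to ACTB, GAPDH and POLR2A, and fitted bidirectionally against DMSO.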

The nature of experiment [3]: CEETOX_H295R_TESTO: CeeTox H295R High-throughput Steroidogenesis Assay for Testosterone (TESTO) (AID 2283457).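 For AC50: cells exposed to chemicals for 48 h before medium collection.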 Particulars: actives raise or lower the signal. A digest of the protocol: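 Steroidogenesis in H295R cells following OECD 456 with minor changes; 48 h exposure. Medium testosterone by HPLC-MS/MS, DMSO as baseline, with MTT viability run in parallel.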
Read-out in experiment [4]: growth arrest and DNA damage 45 (GADD45A), GADD45A (gene 1647)
The experiment can be described thus: LTEA_HepaRG_GADD45A: Life Technologies and Expression Analysis (LTEA) Assay for growth arrest and DNA damage 45 (GADD45A) using HepaRG (AID 2283458). Particulars: mRNA level, 48 h; actives raise or lower the signal. A digest of the protocol:
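Differentiated HepaRG cells exposed 48 h in serum-free induction medium to 8 concentrations, top 100 uM in half-log steps, 0.5% DMSO. GADD45A mRNA quantified by qRT-PCR, normalized to ACTB, GAPDH and POLR2A; bidirectional fit versus DMSO.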

Read-out in experiment [5]: ABC Transporter (ABCB1), ABCB1 (gene 5243)
The experiment in a line: LTEA_HepaRG_ABCB1: Life Technologies and Expression Analysis (LTEA) Assay for ABC Transporter (ABCB1) using HepaRG (AID 2283460). Particulars: mRNA level, 48 h; actives raise or lower the signal. A digest of the protocol:
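Differentiated human HepaRG cells, plated 48 h then switched to serum-free induction medium, were exposed in duplicate to eight half-log concentrations up to 100 uM in 0.5% DMSO for 48 h. ABCB1 mRNA was measured by TaqMan qRT-PCR, normalized to ACTB/GAPDH/POLR2A.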

Read-out in experiment [6]: growth arrest and DNA damage 45 (GADD45B), GADD45B (gene 4616)
The experiment in a line: LTEA_HepaRG_GADD45B: Life Technologies and Expression Analysis (LTEA) Assay for growth arrest and DNA damage 45 (GADD45B) using HepaRG (AID 2283461). Particulars: mRNA level, 48 h; actives raise or lower the signal. A digest of the protocol:
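Human HepaRG monolayers receive chemicals for 48 h at eight half-log concentrations, highest 100 uM, in 0.5% DMSO. Expression is measured by TaqMan qRT-PCR and normalized to ACTB, GAPDH and POLR2A.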

Read-out in experiment [7]: ABC Transporter (ABCC3), ABCC3 (gene 8714)
The experiment in a line: LTEA_HepaRG_ABCC3: Life Technologies and Expression Analysis (LTEA) Assay for ABC Transporter (ABCC3) using HepaRG (AID 2283462). Particulars: mRNA level, 48 h; actives raise or lower the signal. A digest of the protocol: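 Transcriptional change of ABCC3 in HepaRG after 48 h treatment, determined by qRT-PCR normalized to endogenous controls. Concentrations spanned eight half-log steps to 100 uM in 0.5% DMSO.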

Read-out in experiment [8]: ABC Transporter (ABCB11), ABCB11 (gene 8647)
The experiment in a line: LTEA_HepaRG_ABCB11: Life Technologies and Expression Analysis (LTEA) Assay for ABC Transporter (ABCB11) using HepaRG (AID 2283463). Particulars: mRNA level, 48 h; actives raise or lower the signal. A digest of the protocol: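 Differentiated human HepaRG cells were exposed for 48 h in serum-free induction medium to eight half-log concentrations up to 100 uM in 0.5% DMSO. ABCB11 mRNA was quantified by qRT-PCR, normalized to ACTB, GAPDH and POLR2A, and fitted bidirectionally versus DMSO.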

Read-out in experiment [9]: ABC Transporter (ABCC2), ABCC2 (gene 1244)
The experiment can be described thus: LTEA_HepaRG_ABCC2: Life Technologies and Expression Analysis (LTEA) Assay for ABC Transporter (ABCC2) using HepaRG (AID 2283464). Particulars: mRNA level, 48 h; actives raise or lower the signal. A digest of the protocol: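 After plating and 48 h culture, HepaRG medium is replaced with serum-free induction medium and chemicals are added (8 concentrations, max 100 uM, 0.5% DMSO) for 48 h. Total RNA then undergoes qRT-PCR for ABCC2 with housekeeping normalization.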

Read-out in experiment [10]: Broad substrate specificity ATP-binding cassette transporter ABCG2 (Homo sapiens) (UniProt Q9UNQ0)
The experiment in a line: LTEA_HepaRG_ABCG2: Life Technologies and Expression Analysis (LTEA) Assay for ABC Transporter (ABCG2) using HepaRG (AID 2283465). Particulars: mRNA level, 48 h; actives raise or lower the signal. A digest of the protocol: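 Differentiated HepaRG cells in serum-free induction medium were exposed for 48 h, in duplicate, to eight half-log concentrations up to 100 uM in 0.5% DMSO. ABCG2 mRNA was measured by TaqMan qRT-PCR, normalized to ACTB, GAPDH and POLR2A, and fitted bidirectionally versus DMSO.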

Read-out in experiment [11]: ATP-citrate lyase (ACLY), ACLY (gene 47)
The experiment in a line: LTEA_HepaRG_ACLY: Life Technologies and Expression Analysis (LTEA) Assay for ATP-citrate lyase (ACLY) using HepaRG (AID 2283466). Particulars: mRNA level, 48 h; actives raise or lower the signal. A digest of the protocol: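 Differentiated human HepaRG cells in serum-free induction medium exposed 48 h, in duplicate, to eight half-log concentrations from 100 uM top in 0.5% DMSO; ACLY mRNA measured by qRT-PCR, normalized to ACTB, GAPDH, POLR2A, fitted bidirectionally versus DMSO.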

Read-out in experiment [12]: Peroxisomal acyl-coenzyme A oxidase 1 (ACOX1) gene, ACOX1 (gene 51)
The experiment can be described thus: LTEA_HepaRG_ACOX1: Life Technologies and Expression Analysis (LTEA) Assay for Peroxisomal acyl-coenzyme A oxidase 1 (ACOX1) gene using HepaRG (AID 2283467). Particulars: mRNA level, 48 h; actives raise or lower the signal. A digest of the protocol:
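Differentiated human HepaRG cells were exposed in duplicate for 48 h in serum-free induction medium to eight half-log concentrations up to 100 uM in 0.5% DMSO. ACOX1 mRNA was then quantified by TaqMan qRT-PCR, normalized to ACTB, GAPDH and POLR2A.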

Read-out in experiment [13]: Alkaline Phosphatase, Placental (ALPP) gene, ALPP (gene 250)
The experiment can be described thus: LTEA_HepaRG_ALPP: Life Technologies and Expression Analysis (LTEA) Assay for Alkaline Phosphatase, Placental (ALPP) gene using HepaRG (AID 2283468). Particulars: mRNA level, 48 h; actives raise or lower the signal. A digest of the protocol:
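Using human liver HepaRG cells, chemicals are tested in duplicate over 48 h at half-log concentrations topping at 100 uM; phenobarbital 1 mM serves as induction control. ALPP mRNA change by qRT-PCR, bidirectional fit against vehicle.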

Read-out in experiment [14]: Bcl-2 (BAD) gene, BAD (gene 572)
The experiment in a line: LTEA_HepaRG_BAD: Life Technologies and Expression Analysis (LTEA) Assay for Bcl-2 (BAD) gene using HepaRG (AID 2283469). Particulars: mRNA level, 48 h; actives raise or lower the signal. A digest of the protocol: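 Differentiated human HepaRG cells in serum-free induction medium were exposed in duplicate for 48 h to eight concentrations (top 100 uM, half-log steps, 0.5% DMSO). BAD mRNA was quantified by qRT-PCR normalised to ACTB, GAPDH and POLR2A, with bidirectional fitting versus DMSO.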

Read-out in experiment [15]: Bcl-2 (BAX) gene, BAX (gene 581)
The experiment can be described thus: LTEA_HepaRG_BAX: Life Technologies and Expression Analysis (LTEA) Assay for Bcl-2 (BAX) gene using HepaRG (AID 2283470). Particulars: mRNA level, 48 h; actives raise or lower the signal. A digest of the protocol:
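Differentiated HepaRG cells exposed 48 h in serum-free induction medium, eight half-log concentrations from 100 uM, in duplicate, 0.5% DMSO vehicle. BAX mRNA by TaqMan qRT-PCR, normalised to ACTB, GAPDH and POLR2A.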

Read-out in experiment [16]: Alpha-fetoprotein (AFP) gene, AFP (gene 174)
The experiment in a line: LTEA_HepaRG_AFP: Life Technologies and Expression Analysis (LTEA) Assay for Alpha-fetoprotein (AFP) gene using HepaRG (AID 2283472). Particulars: mRNA level, 48 h; actives raise or lower the signal. A digest of the protocol:
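Differentiated human HepaRG cells exposed 48 h in serum-free induction medium, 8-point half-log series from 100 uM in 0.5% DMSO, duplicate. AFP mRNA by qRT-PCR, normalized to ACTB, GAPDH, POLR2A; bidirectional fit vs DMSO.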

Read-out in experiment [17]: BCL2L11 (gene 10018)
The experiment can be described thus: LTEA_HepaRG_BCL2L11: Life Technologies and Expression Analysis (LTEA) Assay for Bcl-2 (BCL2L11) gene using HepaRG (AID 2283473). Particulars: mRNA level, 48 h; actives raise or lower the signal. A digest of the protocol: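 Human hepatic HepaRG cultures are treated 48 h with test chemicals (maximum 100 uM, 0.5% DMSO vehicle). Expression of BCL2L11 is measured by qRT-PCR against ACTB, GAPDH and POLR2A, with activity in either direction scored relative to vehicle.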

Read-out in experiment [18]: Apolipoprotein A-V (APOA5) gene, APOA5 (gene 116519)
The experiment can be described thus: LTEA_HepaRG_APOA5: Life Technologies and Expression Analysis (LTEA) Assay for Apolipoprotein A-V (APOA5) gene using HepaRG (AID 2283474). Particulars: mRNA level, 48 h; actives raise or lower the signal. A digest of the protocol: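 Concentration-response of APOA5 expression in HepaRG: eight half-log doses to 100 uM, 48 h, qRT-PCR normalized to ACTB/GAPDH/POLR2A, bidirectional fitting with 0.5% DMSO as baseline.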

Read-out in experiment [19]: Forkhead box O3 (FOXO3), FOXO3 (gene 2309)
The experiment in a line: LTEA_HepaRG_FOXO3: Life Technologies and Expression Analysis (LTEA) Assay for Forkhead box O3 (FOXO3) using HepaRG (AID 2283459). Particulars: mRNA level, 48 h; actives raise or lower the signal. A digest of the protocol: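 Differentiated human HepaRG cells in serum-free induction medium were exposed in duplicate for 48 h to eight half-log concentrations up to 100 uM in 0.5% DMSO. FOXO3 mRNA was quantified by qRT-PCR, normalized to ACTB, GAPDH and POLR2A, with bidirectional fitting versus DMSO.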

Read-out in experiment [20]: adenosine kinase (ADK) gene, ADK (gene 132)
The experiment can be described thus: LTEA_HepaRG_ADK: Life Technologies and Expression Analysis (LTEA) Assay for adenosine kinase (ADK) gene using HepaRG (AID 2283471). Particulars: mRNA level, 48 h; actives raise or lower the signal. A digest of the protocol:
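Following 48 h exposure of HepaRG cells in 0.5% DMSO (top concentration 100 uM, duplicate wells), ADK mRNA induction or suppression was measured by qRT-PCR, normalised to ACTB/GAPDH/POLR2A, and fitted bidirectionally relative to vehicle.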

Chain of Broad substrate specificity ATP-binding cassette transporter ABCG2 (Homo sapiens) (Q9UNQ0 whole entry, looked up): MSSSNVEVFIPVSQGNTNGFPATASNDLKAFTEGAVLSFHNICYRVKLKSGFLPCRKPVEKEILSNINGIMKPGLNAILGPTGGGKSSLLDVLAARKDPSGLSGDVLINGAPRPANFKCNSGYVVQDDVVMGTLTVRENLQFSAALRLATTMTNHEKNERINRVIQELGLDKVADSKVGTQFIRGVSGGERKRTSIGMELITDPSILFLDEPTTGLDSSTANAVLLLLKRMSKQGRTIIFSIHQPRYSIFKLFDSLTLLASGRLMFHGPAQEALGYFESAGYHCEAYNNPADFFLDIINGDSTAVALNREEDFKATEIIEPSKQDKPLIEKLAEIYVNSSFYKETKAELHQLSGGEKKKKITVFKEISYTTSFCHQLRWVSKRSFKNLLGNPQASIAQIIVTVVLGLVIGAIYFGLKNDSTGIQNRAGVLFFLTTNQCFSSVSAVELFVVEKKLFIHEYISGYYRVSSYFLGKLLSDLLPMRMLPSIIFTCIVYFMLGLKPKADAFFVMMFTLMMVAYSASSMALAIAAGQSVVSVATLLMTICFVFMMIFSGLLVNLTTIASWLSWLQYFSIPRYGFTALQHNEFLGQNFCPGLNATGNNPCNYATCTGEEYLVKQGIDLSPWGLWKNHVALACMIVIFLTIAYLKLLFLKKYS

Broadly, the AC50 is the concentration giving half of the maximal activity seen. On to `CC1=C2C[C@H]3[C@@H](CC=C4C[C@@H](O)CC[C@@]43C)[C@@H]2CC[C@]12O[C@@H]1C[C@H](C)CN[C@H]1[C@H]2C`, for which the molecule was called inactive in experiment [1], in [2], in experiment [3], in experiment [4], in experiment [5] and in experiment [6]. Also, the molecule was called inactive in experiment [7], in experiment [8], in experiment [9], in experiment [11], in [12] and in experiment [13]. Further, the result in experiment [14], in experiment [15], in experiment [16], in experiment [17] and in [18] was inactive. The AC50 in [10] was 12.1 µM (active).
Take `O=C(O)C(F)(F)C(F)(F)C(F)(F)C(F)(F)C(F)(F)C(F)(F)C(F)(F)C(F)(F)C(F)(F)F`: the concentration at half-maximal activity (AC50) in experiment [1] was 89.5 µM (active); in experiment [2], 81.6 µM (active); in experiment [4], 85.5 µM (active); in [5], 85.1 µM (active); in experiment [7] it was 88.5 µM (active); in experiment [8], 61 µM (active). Besides, the AC50 was 94.8 µM (active) in experiment [9]; 76.5 µM (active) in experiment [11]; 78.4 µM (active) in experiment [12]; 68.1 µM (active) in experiment [13]; 12.6 µM (active) in experiment [15]; 81.1 µM (active) in experiment [20]. Moreover, the AC50 in experiment [17] is 12.1 µM (active); in experiment [18] it was 30.8 µM (active). Also, the molecule was called inactive in experiment [19], in experiment [6], in experiment [10] and in [14].
Consider `c1cc2ccc3cccc4ccc(c1)c2c34`, for which the molecule was classed as inactive in experiment [1], in experiment [2], in experiment [4], in experiment [19], in [5] and in experiment [6]. Further, the molecule was classed as inactive in experiment [7], in experiment [8], in [9], in experiment [11], in experiment [12] and in experiment [13]. For the same molecule, the molecule was called inactive in experiment [14], in experiment [15], in experiment [20], in experiment [17] and in [18]. In addition, the AC50 was 29.5 µM (active) in experiment [3] and 4.08 µM (active) in [10].
